Screening results from PubChem.
PERK inhibitor = human PERK inhibition, primary cell-based screen; Q9NZJ5; CHO PERK-DD fusion, SEAP luminescence translation reporter; inhibition, % at 5.6 µM; actives 0.17% (n = 220,000);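 active = inhibition above the mean inhibition of all tested compounds plus 3 SD, set separately per screening campaign, cut at about 2.9% in these data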;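 also: PERK kinase domain activated by AP20187 dimerizer at 100 nM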
eIF4E-4G inh = inhibitors of eIF4E and eIF4G interaction in translation initiation; P63073+Q04637; TR-FRET eIF4E-eIF4GI(517-606) binding, 2 h; inhibition, % at 21.7 µM; actives 0.37% (n = 220,000);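 active = inhibition above about 30%, limit read from the data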
eIF4H inh = inhibitors of RNA binding by human eIF4H; Q15056; eIF4H fluorescence polarization binding assay; inhibition, % at 35 µM; actives 0.94% (n = 290,000); AID 2012;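 also: calls also rest on retests at 20 µM and on dose response follow-up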
MLLE-PAM2 inh = inhibitors of microRNA-mediated deadenylation, human PABP1 MLLE binding; P11940; GST-MLLE / FITC-PAM2 fluorescence polarization; inhibition, % at 20 µM; actives 0.36% (n = 360,000); AID 588489; in the data active = inhibition above about 35%, passing the limit was not always enough
PABP polyA inh = blocks human PABP binding to poly(A) RNA; inhibition, % at 35 µM; fluorescence polarization; AID 2014; actives 1% (n = 290,000);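 also: calls also rest on retests at 20 µM and on dose response follow-up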
Of the large screens only hits and unclear results are named; the others gave an inactive call. A selection: hits, their analogues and other compounds. The true share with any hit is near 1.6%. Unless noted, no rule for the calls is given here.

CCCCCCCn1c(NC(=O)CC)nc2ccccc21	eIF4H inh 74, PABP polyA inh 2.0
COc1cc(/C=c2\s/c(=C(/C#N)C(=O)N3CCCC3)n(-c3ccccc3)c2=O)ccc1O	eIF4H inh 80, PABP polyA inh 112
Cc1ccc[n+](-c2nc([O-])sc2/C=N/Nc2ccc([N+](=O)[O-])cc2)c1	MLLE-PAM2 inh 60
c1ccc2c(c1)nnn2Cc1nnc2sc(-c3ccc4c(c3)OCCO4)nn12	MLLE-PAM2 inh 41
Cc1c(S(=O)(=O)c2ccccn2)c(N)n(Cc2cccc(Cl)c2)c1C	eIF4E-4G inh 73
COc1ccc(-c2csc(NNC3=NCCCCC3)n2)cc1	none (no result: MLLE-PAM2 inh)
COc1ccc(N/C=C\C(=O)c2ccc(Br)cc2)cc1OC	eIF4H inh 71
COc1ccc(N/C=C\C(=O)c2ccc(C)cc2)cc1OC	none
CC(C)NC(=O)C1CCN(Cc2cccc(OCc3ccccc3)c2)CC1	none (no result: PERK inhibitor, eIF4E-4G inh, eIF4H inh, PABP polyA inh)
COC(=O)CSc1nnc(-c2cccc(NC(=O)c3ccc(C)cc3)c2)n1C	eIF4E-4G inh 72
CCN(CC)CCCNC(=O)CC1Sc2ccccc2NC1=O (stereo not drawn)	eIF4E-4G inh 32
COc1cccc(Nc2ccc(N3CCCCC3)cc2)c1OC	MLLE-PAM2 inh 60 (no result: PERK inhibitor, eIF4E-4G inh, eIF4H inh, PABP polyA inh)
Cc1oc2ccc(O)cc2c1C(=O)c1ccc(Cl)cc1	none
O=C(Nc1nnc(C2CC2)s1)C1CCCO1 (stereo not drawn)	eIF4H inh 0.7
CN1CCC(N(C)C(=O)c2ccc(Cl)c(S(=O)(=O)N3CCOCC3)c2)CC1	none (no result: PERK inhibitor, eIF4E-4G inh, eIF4H inh, PABP polyA inh)
COc1ccccc1CNC(=O)CSC1=NCCS1	MLLE-PAM2 inh 41
O=C(Nc1ccccc1)Nc1ccc(Cl)nc1Cl	none (no result: PERK inhibitor, eIF4E-4G inh, eIF4H inh, PABP polyA inh)
Nc1c(C(=O)Nc2ccc(F)cc2)sc2nc(-c3ccco3)ccc12	eIF4H inh 99, PABP polyA inh 91
CC(=O)Nc1cc(-c2cccc(C(=O)NCCO)c2)cn2c(-c3ccc(F)c(Cl)c3)cnc12	none (no result: PERK inhibitor, eIF4E-4G inh, eIF4H inh, PABP polyA inh)
CCCS(=O)(=O)NC(=O)C1(C)CCN(C(=O)c2cccc3ccccc23)C1 (stereo not drawn)	none (no result: PERK inhibitor, eIF4E-4G inh, eIF4H inh, PABP polyA inh)
CC1(C)CC(=O)C2=C(C1)NC(SCC(N)=O)=C(C#N)C21CCCCC1	MLLE-PAM2 inh 36
Cc1ccc(C)n1/N=C1/NC(=O)CS1	eIF4H inh 92, PABP polyA inh 73
O=c1c(-c2ccccc2)n[nH]c2ccccc12	none
Cc1noc(NS(=O)(=O)c2ccc(NC(=O)/C=C/c3ccccc3)cc2)c1C	none (no result: PERK inhibitor, eIF4E-4G inh, eIF4H inh, PABP polyA inh)
Cc1ccc(NC(=O)CCC(=O)c2ccc(Cl)s2)nc1	none (no result: PERK inhibitor, eIF4E-4G inh, eIF4H inh, PABP polyA inh)
NC1=C(Br)C(=O)c2ncccc2C1=O	MLLE-PAM2 inh 39 (no result: PERK inhibitor, eIF4E-4G inh, eIF4H inh, PABP polyA inh)
Oc1cc2c(cc1CN1CCN(c3ncccn3)CC1)OCO2	none (no result: PERK inhibitor, eIF4E-4G inh)
CC(C)Oc1ccc(CN=C(N)N=C(N)N)cc1Cl	eIF4H inh active, PABP polyA inh 119
COc1cc(O)c(C(C)=O)c(CC(=O)O)c1	eIF4H inh 96, PABP polyA inh 58 (no result: PERK inhibitor)
O=C(Nc1cccc(F)c1)c1ccc(-c2cccnc2)c2ccoc12	none (no result: PERK inhibitor, eIF4E-4G inh, eIF4H inh, PABP polyA inh)
O=C1CNC(c2ccccc2)C(c2ccccc2)N1 (stereo not drawn)	none (no result: PERK inhibitor, eIF4E-4G inh, eIF4H inh, PABP polyA inh)
CCN(c1cccc(C)c1)S(=O)(=O)c1ccc(-c2cc(C)no2)s1	eIF4H inh 88 (no result: PERK inhibitor, eIF4E-4G inh)
CCSC1=C(C#N)C2(CCCCC2)C2=C(CC(C)(C)CC2=O)N1	none
Cc1cccc(NC(=S)Nc2cccc(C(F)(F)F)c2)n1	none
CC(Sc1ccc2nnc(-c3ccc(F)cc3)n2n1)C(=O)O (stereo not drawn)	none
CCOc1ccc(NC(=O)c2cccc(NC(C)=O)c2)cc1S(=O)(=O)N1CCCC1	none (no result: PERK inhibitor, eIF4E-4G inh, eIF4H inh, PABP polyA inh)
